According to PubChem BioAssay AID1159580 (chemical genetic matrix, 2015):
The campaign covered roughly 5,500 compounds. About 2,000 (36%) were called active. Another 18% or so got no clear call; they are omitted. Rule as the data show it: active = normalized growth mostly below about 0.91 (no sharp cut-off); inconclusive = no clear call, values can overlap the other calls; inactive = mostly above about 0.92. Some of the results follow.

Test: chemical genetic growth profiling, strain panel (AID 1159580);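 also: tested at 20 µM; growth read once vehicle control cultures reached saturation at 30 °C; 1 = growth at the plate median or of vehicle wells; lower values mean less growth of the strain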
Conditions: S. cerevisiae deletion strains, growth OD
[1] = locus YAL013W, strain DEP1, active compounds read low
[2] = locus YBR229C, strain ROT2, active compounds read low
[3] = locus YDL101C, strain DUN1, active compounds read low
[4] = locus YDR150W, strain NUM1, active compounds read low
[5] = locus YEL061C, strain CIN8, active compounds read low
[6] = locus YGR078C, strain PAC10, active compounds read low
[7] = locus YGR229C, strain SMI1, active compounds read low
[8] = locus YHR030C, strain SLT2, active compounds read low
[9] = locus YHR087W, strain rtc3, active compounds read low
[10] = locus YJR043C, strain POL32, active compounds read low
[11] = locus YJR075W, strain HOC1, active compounds read low
[12] = locus YLR039C, strain RIC1, active compounds read low
[13] = locus YLR058C, strain SHM2 (second series), active compounds read low
[14] = locus YLR085C, strain ARP6, active compounds read low
[15] = locus YLR262C, strain YPT6, active compounds read low
[16] = locus YML094W, strain GIM5, active compounds read low
[17] = locus YMR219W, strain ESC1, active compounds read low
[18] = locus YMR263W, strain SAP30, active compounds read low
[19] = locus YMR307W, strain GAS1, active compounds read low
[20] = locus YNL153C, strain GIM3, active compounds read low
[21] = locus YNL298W, strain CLA4 (second series), active compounds read low
[22] = locus YNL322C, strain KRE1, active compounds read low
[23] = locus YNR030W, strain Alg12, active compounds read low
[24] = locus YOL006C, strain TOP1, active compounds read low
[25] = locus YPL055C, strain LGE1, active compounds read low
[26] = locus YPL241C, strain CIN2, active compounds read low
[27] = locus YPR135W, strain CTF4, active compounds read low
[28] = locus YJL187C, strain SWE1, active compounds read low

Measured: normalized growth

Brc1ccc(-c2ccn[nH]2)s1
inactive: [1] 0.978 | [2] 0.966 | [3] 0.971 | [4] 1.02 | [5] 0.938 | [6] 0.973 | [7] 0.955 | [8] 0.938 | [9] 0.993 | [10] 1 | [11] 0.971 | locus YKL190W, strain CNB1, active compounds read low 0.949 | [13] 0.963 | [16] 0.886 | [17] 0.968 | [18] 1.02 | [19] 0.953 | locus YNL128W, strain TEP1, active compounds read low 0.94 | [21] 0.936 | [22] 0.97 | [23] 0.939 | [25] 1.07 | [27] 0.789
active: [12] 0.703 | [14] 0.721 | [15] 0.67 | [20] 0.906 | [24] 0.715 | [26] 0.525

CN(C)C=Nc1nnc(Sc2nc3c(Cl)cc(Cl)cc3s2)s1
inactive: locus YAR019C, strain CDC15, active compounds read low 0.959 | locus YBL105C, strain PKC1, active compounds read low 0.969 | locus YBR135W, strain CKS1, active compounds read low 0.973 | locus YBR136W, strain MEC1, active compounds read low 0.968 | locus YBR160W, strain CDC28, active compounds read low 0.977 | locus YDL017W, strain CDC7, active compounds read low 0.976 | locus YDL028C, strain MPS1, active compounds read low 0.975 | [3] 0.972 | locus YDL108W, strain KIN28, active compounds read low 0.976 | locus YDL132W, strain cdc53, active compounds read low 0.964 | locus YDL214C, strain PRR2, active compounds read low 0.97 | locus YDR052C, strain DBF4, active compounds read low 0.972 | locus YDR054C, strain cdc34, active compounds read low 0.954 | locus YDR226W, strain ADK1, active compounds read low 0.961 | locus YDR477W, strain SNF1, active compounds read low 0.944 | locus YER123W, strain YCK3, active compounds read low 0.953 | locus YER133W, strain GLC7, active compounds read low 0.925 | locus YFL009W, strain cdc4, active compounds read low 0.963 | locus YFL029C, strain CAK1, active compounds read low 0.959 | locus YFR003C, strain YPI1, active compounds read low 0.973 | locus YFR019W, strain FAB1, active compounds read low 0.975 | locus YFR028C, strain CDC14, active compounds read low 0.969 | locus YGR040W, strain KSS1, active compounds read low 0.943 | locus YGR052W, strain FMP48, active compounds read low 1 | locus YGR092W, strain DBF2, active compounds read low 0.929 | [8] 1.11 | locus YHR079C, strain IRE1, active compounds read low 0.946 | locus YHR082C, strain KSP1, active compounds read low 1.07 | locus YHR205W, strain SCH9, active compounds read low 1.01 | locus YIL147C, strain SLN1, active compounds read low 0.964 | locus YJL095W, strain BCK1, active compounds read low 0.937 | locus YJL128C, strain PBS2, active compounds read low 0.944 | locus YJL157C, strain FAR1, active compounds read low 0.941 | locus YJR016C, strain ILV3, active compounds read low 0.967 | locus YJR066W, strain TOR1 (second series), active compounds read low 0.924 | locus YJR066W, strain TOR1, active compounds read low 1.01 | locus YKL048C, strain ELM1, active compounds read low 1.01 | locus YKL067W, strain YNK1, active compounds read low 0.958 | locus YKL101W, strain HSL1, active compounds read low 1.01 | locus YKL193C, strain SDS22, active compounds read low 0.968 | locus YKL203C, strain TOR2, active compounds read low 0.96 | locus YLR113W, strain HOG1, active compounds read low 0.964 | locus YLR133W, strain CKI1, active compounds read low 0.968 | locus YLR403W, strain SFP1, active compounds read low 0.924 | locus YML070W, strain DAK1, active compounds read low 0.98 | locus YMR001C, strain CDC5, active compounds read low 0.969 | locus YMR205C, strain PFK2 (second series), active compounds read low 0.99 | locus YMR277W, strain FCP1, active compounds read low 0.962 | locus YNL006W, strain LST8, active compounds read low 0.969 | locus YNL020C, strain ARK1, active compounds read low 0.966 | locus YNL161W, strain CBK1, active compounds read low 0.967 | locus YNL183C, strain NPR1, active compounds read low 0.995 | locus YNL207W, strain RIO2, active compounds read low 0.959 | locus YNL222W, strain SSU72, active compounds read low 0.97 | locus YNL307C, strain MCK1 (second series), active compounds read low 0.979 | locus YOL078W, strain AVO1, active compounds read low 0.973 | locus YOL136C, strain PFK27, active compounds read low 0.984 | locus YOR061W, strain CKA2, active compounds read low 0.944 | locus YOR119C, strain RIO1, active compounds read low 1 | locus YOR231W, strain MKK1, active compounds read low 0.954 | locus YOR329C, strain SCD5, active compounds read low 0.968 | locus YPL031C, strain PHO85, active compounds read low 0.9 | locus YPL153C, strain RAD53, active compounds read low 0.913 | locus YPL204W, strain HRR25, active compounds read low 0.903 | locus YPL209C, strain IPL1, active compounds read low 0.975 | locus YPL256C, strain CLN2, active compounds read low 1.1 | locus YPR025C, strain CCL1, active compounds read low 0.971 | locus YPR106W, strain ISR1, active compounds read low 0.98 | locus YPR111W, strain DBF20, active compounds read low 0.957 | strain NNK1, active compounds read low 0.974 | strain TSCII, active compounds read low 0.957

CN(C)C=Nc1nnc(Sc2nc3cc(Cl)ccc3s2)s1
active: [8] 0.631 | [12] 0.757 | [14] 0.707 | [17] 0.932 | [24] 0.71 | [25] 0.796 | [26] 0.848
inactive: [1] 0.939 | [2] 0.958 | [3] 0.977 | [4] 0.968 | [5] 0.93 | [6] 0.983 | [9] 0.914 | [28] 0.938 | [10] 0.966 | [11] 0.974 | [13] 0.969 | [15] 0.826 | [16] 0.909 | [18] 0.957 | [20] 0.962 | [21] 0.887 | [22] 0.987 | [23] 0.93 | [27] 0.698

CN(C)C=Nc1nnc(SCc2ccc(C(=O)Oc3ccc(F)cc3F)cc2)s1
inactive: [1] 0.989 | [2] 1.05 | [3] 1.02 | [4] 0.939 | [5] 1.01 | [6] 1.01 | [7] 1.01 | [8] 0.931 | [9] 1.02 | [28] 1.01 | [10] 0.949 | [11] 1.03 | [12] 1.08 | [13] 1.01 | [14] 0.919 | [15] 1.04 | [16] 0.973 | [17] 1.01 | [18] 0.924 | [19] 0.915 | [20] 1.02 | [21] 1 | [22] 1.03 | [23] 0.989 | [24] 1.07 | [25] 0.855 | [26] 0.996 | [27] 0.926

C[C@H](O)C(=O)C1=Nc2c(nc(N)[nH]c2=O)NC1
inactive: [1] 0.952 | locus YAL040C, strain CLN3, active compounds read low 0.966 | locus YCL061C, strain MRC1 (second series), active compounds read low 0.983 | locus YDR363W, strain ESC2, active compounds read low 0.952 | locus YER002W, strain NOP16, active compounds read low 1.04 | [6] 0.998 | [11] 0.98 | [18] 0.983 | [19] 0.983 | locus YNL175C, strain NOP13, active compounds read low 1.01 | locus YNL197C, strain WHI3, active compounds read low 1.01 | locus YNL224C, strain SQS1, active compounds read low 0.997 | [22] 0.955 | locus YOR083W, strain WHI5 (second series), active compounds read low 0.996 | [25] 0.971
